# NS1 inh: influenza NS1 inhibition. Potency, µM (series often up to 46.1 µM), without a hit: at the top dose activity, positive = more growth. 270,000 tested, 0.4% active. AID 2326; calls by dose curve; further: potency means the concentration at half of the fitted maximal effect; actives are rising curves; nearly all actives have a fitted effect of over 50% in size
#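 Recovery from NS1-induced slow growth read by OD600 in budding yeast switched to galactose assay medium (pH 6.0, -URA) at 1:100 dilution. Compound 23 nl per well; the matching strain lacking NS1 serves as control.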
# Pf growth 48h: P. falciparum growth inhibition at 48 hours (one generation); 310,000 tested, 5.9% active; P. falciparum luciferase growth in erythrocytes, 48 h; Potency, µM (top dose mostly 28.7 µM), inactives show top-dose activity change, negative = inhibition, hits mostly inhibitors; AID 504832; further: potency means the concentration at half of the fitted maximal effect; on the % scale 0 is the no-effect control and ±100 the full control effect
#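 Compounds are pin-transferred into medium, infected erythrocytes (2% hematocrit, 0.1% parasitemia final) are added, and plates sit one parasite generation at 37 C in 5% CO2. Detection reagent is then added and luminescence measured.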
# Shiga inhibitor: Shiga toxin inhibition; Vero cells, Shiga toxin protein synthesis inhibition reporter; 290,000 tested, 9.2% active; inhibition, % at 38.7 µM; AID 2315; in the data active means inhibition mostly above about 28%, no sharp cut-off; inactive means mostly below about 43%; further: 0% is about no effect
# Pf growth 96h: P. falciparum growth inhibition at 96 hour, primary screen for plastid delayed-death inhibitors; AID 504834; 320,000 tested, 6.9% active; Potency, µM (highest dose often 28.7 µM), without a hit: top-dose activity change, negative = inhibition, hits mostly inhibitors; P. falciparum luciferase reporter growth, 96 h; further: potency means the concentration at half of the fitted maximal effect; on the % scale 0 is the no-effect control and ±100 the full control effect
#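 P. falciparum expressing integrated firefly luciferase, in erythrocytes at 2% hematocrit, 0.05% parasitemia, incubated with compounds 96 h at 37 C, 5% CO2. Growth inhibition read as loss of luminescence; two-generation exposure targets delayed-death apicoplast inhibitors.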
# FBPA Giardia inh: Giardia lamblia aldolase inhibition | A8B2U2 | purified Giardia FBPA | Potency, µM (highest dose often 59.6 µM), inactives show at the top dose activity, negative = inhibition, usual class: inhibitors | 290,000 tested, 0.71% active; further: potency means the concentration at half of the fitted maximal effect; on the % scale 0 is the no-effect control and ±100 the full control effect; nearly all actives have a fitted effect of over 55% in size
# Target sequence (A8B2U2 whole entry, looked up): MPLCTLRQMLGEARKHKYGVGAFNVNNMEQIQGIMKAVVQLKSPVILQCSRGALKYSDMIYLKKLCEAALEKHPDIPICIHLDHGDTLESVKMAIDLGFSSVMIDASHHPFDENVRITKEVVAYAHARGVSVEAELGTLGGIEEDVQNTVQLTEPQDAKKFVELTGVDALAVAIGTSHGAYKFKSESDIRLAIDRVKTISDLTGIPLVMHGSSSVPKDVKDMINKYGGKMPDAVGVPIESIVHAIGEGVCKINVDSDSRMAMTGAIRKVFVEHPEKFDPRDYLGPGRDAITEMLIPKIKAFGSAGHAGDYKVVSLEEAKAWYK
#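 Giardia FBPA (40 nM reagent) was preincubated 10 min at RT with compound (up to 57.5 uM final), then substrate plus GAPDH/TPI/NAD/arsenate coupling system with diaphorase/resazurin was added; resorufin fluorescence (525/598 nm) was read after 20 min.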
# CHX counter: counter-screen for Shiga toxin inhibitors: cycloheximide protein synthesis inhibition; cell reporter, cycloheximide protein synthesis inhibition counterscreen; max response, %; 300,000 tested, 12% active; AID 2314; in the data active means max response mostly above about 13%, no sharp cut-off; inactive means mostly below about 14%; further: read at 38.3 µM for the half of the compounds with a filed dose; 0% is about no effect
# Flu NS1 inh: influenza NS1 function inhibition validation. AID 492980. activity change, negative = inhibition, % at 32.9 µM. influenza NS1 function cell assay, 15-point titration. 1,400 tested, under 10 active. shares compounds with NS1 inh; calls by dose curve; further: 0% is about no effect
# * marks the source's active call; other numbers are inactive results; ? = inconclusive; nt = no result given. In the library only some 21% were active in any assay of this set; here they are far more common. Unless noted, the call rests on the fitted dose curve; in most records, active means well fitted curve in the direction sought with a large enough effect; inconclusive means small, poorly fitted or top-dose-only effect, or another doubt; inactive means no such curve, though single readings can be large; an effect the other way counts as inactive or inconclusive.
SMILES,NS1 inh,Pf growth 48h,Shiga inhibitor,Pf growth 96h,FBPA Giardia inh,CHX counter,Flu NS1 inh
CCn1c(SC)nnc1C1CCCN(CC(=O)Nc2ccccc2N2CCOCC2)C1 (stereo unspecified),-13%,-24%,-2,2%,-13%,-1,nt
Cn1c(=O)n(-c2ccccc2)c(=O)c2c3c(sc21)COC(C)(C)C3,8.9µM*,8%,-7,nt,-1%,1,9
O=C(CNC(=O)c1ccc(Br)cc1)NCCc1nc2ccccc2[nH]1,?,nt,4,-21%,-2%,13,nt
Cc1cc(C2=CC(C)(c3cc(C)oc3C)Nc3nc(C(F)(F)F)nn32)c(C)o1 (stereo unspecified),18µM*,9.3µM*,41*,2%,-20%,28*,7
c1ccc(-n2cnc3cc(NCc4ccncc4)ccc32)cc1,?,?,91*,?,1%,27*,-11
CN(CC(=O)Nc1ccccc1Cl)C(=O)COC(=O)C1CC1,nt,2%,nt,?,nt,nt,nt
CCOC(=O)N1CCN([N+]([O-])=NOc2cc(O/N=[N+](\[O-])N(C)C)c([N+](=O)[O-])cc2[N+](=O)[O-])CC1,nt,nt,-4,nt,-12%,-1,nt
CCNC(=S)NCc1ccc2[nH]c(C)cc2c1,11µM*,36%,-4,-26%,1%,3,20
O=C1CN(C(=O)c2ccc(Br)o2)C(c2ccccc2)c2cc(Br)ccc2N1 (stereo unspecified),11µM*,nt,18,5.9µM*,-6%,8,-10
NC(N)=Nc1nc2ccccc2o1,5%,59%,20,101%,-2%,18,nt
O=C(/C=C/c1ccc(Cl)cc1Cl)NC(=S)Nc1ccc(CN2CCOCC2)cc1,?,-8%,-5,11%,-7%,-1,25
CCOC(=O)C1CCN(S(=O)(=O)c2cn(C)c(C)n2)CC1,2%,?,-4,-1%,nt,1,nt
Cc1c(NC(=O)C(C)OC(=O)c2cc(-c3cccc4ccccc34)nc3ccccc23)c(=O)n(-c2ccccc2)n1C (stereo unspecified),11µM*,-2%,-14,23%,-4%,-3,7
Cc1ccc(CCN2CC(C(=O)NCc3ccco3)CC2=O)cc1 (stereo unspecified),?,8%,15,17%,0%,3,-3
CCc1ccccc1N1CC(C(=O)Nc2nccs2)CC1=O (stereo unspecified),4%,19%,11,3%,-1%,-3,nt
COc1cccc(NC(=O)C(Sc2nnc(Nc3ccccc3C)s2)c2ccccc2)c1 (stereo unspecified),5µM*,?,8,6.6µM*,5%,-12,-2
CCC1=NN2C(=N)/C(=C/c3ccc(OS(=O)(=O)c4ccccc4)c(OC)c3)C(=O)N=C2S1,7%,7%,45,?,-5%,-2,nt
COc1ccc(CCN(Cc2nc3ccccc3c(=O)[nH]2)C(=O)c2ccco2)cc1OC,8.9µM*,?,-13,125%,1%,4,11
Cc1ccccc1C(=O)N1CCc2cc(-c3nc(NC(=O)Cc4ccc5c(c4)OCO5)sc3C)ccc21,?,?,12,54%,30%,24,1
O=C(O)CCCC(=O)N1CCCC1,4%,18%,-2,99%,0%,-3,nt
O=C(COc1ccc(Cl)cc1)NNC(=S)NCc1ccccc1,5.6µM*,?,-4,27%,11%,0,?
COC(=O)c1nnc(N[C@@H](Cc2c[nH]c3ccccc23)C(=O)OC)nc1C(=O)OC,nt,nt,nt,nt,-4%,nt,nt
CC(/C=N/NC(=O)Cc1cccn1C)=C\c1ccco1,13%,17%,13,48%,-5%,12,nt
Cc1ccc(NS(=O)(=O)c2cccc(C(=O)NCCc3c[nH]c4ccccc34)c2)c(C)c1,11µM*,?,-5,?,-13%,6,32
O=C(O)c1cc(S(=O)(=O)N2CCOCC2)c[nH]1,nt,0%,nt,61%,nt,nt,nt
SMILES,NS1 inh,Pf growth 48h,Shiga inhibitor,Pf growth 96h,FBPA Giardia inh,CHX counter,Flu NS1 inh
O=C(COC(=O)c1cc[n+]([O-])cc1)Nc1cccc(Br)c1,nt,19%,nt,32%,nt,nt,nt
Cc1nn(-c2ccccc2)c2c1C(c1ccc([N+](=O)[O-])cc1)N1C(=N2)C(=O)Nc2ccccc21 (stereo unspecified),10µM*,?,-13,5.9µM*,-1%,-6,7
Cc1cc2cc(CNC(=O)c3ccc(C)c([N+](=O)[O-])c3)ccc2[nH]1,8.9µM*,13%,-42,-1%,-4%,8,-23
Cc1cc2nnc(SCC(=O)Nc3cc(S(=O)(=O)N4CCOCC4)ccc3Cl)n2c2ccccc12,10µM*,5.2µM*,-7,7.4µM*,8%,-1,19
C[C@@H](N)C(=O)NC[C@H]1CC[C@H](C(=O)N[C@@H](Cc2ccccc2)C(=O)O)CC1,-6%,-11%,-10,7%,-30%,-1,nt
Cc1ccc(C2C(C(=O)c3cc4ccccc4o3)=C(O)C(=O)N2c2cc(C)on2)cc1 (stereo unspecified),10%,?,-1,-16%,nt,2,nt
O=C(c1cc2sccc2n1Cc1ccccc1)N1CCc2ccccc21,?,?,30,?,-4%,-4,nt
O=S(=O)(c1ccc2nc(-c3ccco3)c(-c3ccco3)nc2c1)N1CCOCC1,1µM*,12µM*,18,-1%,2.5µM*,8,-19
O=C(COC(=O)C1=COCCO1)Nc1cccc(Oc2ccccc2)c1,-12%,nt,-1,-6%,0%,1,nt
Cn1c(/N=C/c2c(O)ccc3ccccc23)nc2ccccc21,11µM*,-16%,81*,-3%,0.71µM*,69*,?
O=C(NC1CCCC1)C1CCN(S(=O)(=O)c2ccccc2)CC1,1%,?,-3,2%,8%,-4,nt
CC(C)(C)OC(=O)[C@H](Cc1ccccc1)NC(=O)c1nc[nH]c1C(=O)NCC(=O)OCc1ccccc1,11µM*,77%,8,115%,-24%,-2,-23
O=C(COC(=O)c1ccncc1)Nc1cccc(Cl)c1,0%,-35%,-2,0%,2%,19,nt
CC1(C)OC(=O)C(=CNCC(O)c2ccccc2)C(=O)O1 (stereo unspecified),16µM*,?,-15,?,2%,-7,-3
C/C(=N\NC(=O)C(=O)Nc1cccc(Cl)c1C)c1ccncc1,6%,-5%,-10,-4%,-3%,-3,nt

# From PubChem BioAssay
